Test results taken from PubChem BioAssay (NCATS).
Calls of active or inactive are those of the source. The call rests on the fitted dose curve; in most records, active means well fitted curve in the direction sought with a large enough effect; inactive means no such curve, though single readings can be large or run the other way.

molecular target: Alpha-galactosidase (Coffea arabica) (UniProt Q42656); test: Counterscreen for Glucocerebrosidase Inhibitors: qHTS Assay for Coffee Bean alpha-Galactosidase at pH 5.9 (AID 998); details: coffee bean alpha-galactosidase enzyme assay; series mostly up to 76.9 µM
Sequence (Q42656 whole entry, looked up): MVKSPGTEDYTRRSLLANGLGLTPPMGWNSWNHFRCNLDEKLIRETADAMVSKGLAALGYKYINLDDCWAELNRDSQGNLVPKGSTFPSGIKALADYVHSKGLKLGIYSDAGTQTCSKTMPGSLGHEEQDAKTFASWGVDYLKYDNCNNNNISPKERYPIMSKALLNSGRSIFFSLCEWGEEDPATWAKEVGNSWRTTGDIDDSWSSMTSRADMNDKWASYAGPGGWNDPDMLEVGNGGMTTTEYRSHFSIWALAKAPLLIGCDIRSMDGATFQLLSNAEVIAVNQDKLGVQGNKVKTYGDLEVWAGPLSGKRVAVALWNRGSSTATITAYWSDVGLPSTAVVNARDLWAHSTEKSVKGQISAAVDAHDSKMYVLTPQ
Method in brief: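 Fluorogenic 4-MU substrate hydrolysis, 80 uM substrate and 2 nM coffee bean alpha-galactosidase, pH 5.9 citrate buffer, 20 min at room temperature, then NaOH/glycine stop. Titration 0.7 nM–77 uM, normalized to no-enzyme and enzyme controls, AC50 via Hill equation.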

| Structure (SMILES) | outcome |
| --- | --- |
| CN1CCN(C2=Nc3ccccc3Oc3ccc(Cl)cc32)CC1 | inactive |
| CN(C)CCCN1c2ccccc2Sc2ccc(Cl)cc21 | inactive |
| CC1=NS(=O)(=O)c2cc(Cl)ccc2N1 | inactive |
| COc1ccc(Cl)cc1C(=O)NCCc1ccc(S(=O)(=O)NC(=O)NC2CCCCC2)cc1 | inactive |
| CN(C)CCC=C1c2ccccc2CCc2ccccc21 | inactive |
| O=c1[nH]cc(F)c(=O)[nH]1 | inactive |
| CCN(CC)CCOC(=O)C1(C2CCCCC2)CCCCC1 | inactive |
| O=c1n(CCCN2CCN(c3cccc(Cl)c3)CC2)nc2ccccn12 | inactive |
| O=NN(CCCl)C(=O)NCCCl | inactive |
| COc1cc2c(c(OC)c1OC)-c1ccc(OC)c(=O)cc1[C@@H](NC(C)=O)CC2 | inactive |
| Cc1ccc(S(=O)(=O)NC(=O)NN2CCCCCC2)cc1 | inactive |
| CNCCCN1c2ccccc2CCc2ccccc21 | inactive |
| CN/C(=C\[N+](=O)[O-])NCCSCc1ccc(CN(C)C)o1 | inactive |
| Nc1nc2c(ncn2COCCO)c(=O)[nH]1 | inactive |
| Nc1ccncc1 | inactive |
| O=C1CCc2cc(OCCCCc3nnnn3C3CCCCC3)ccc2N1 | inactive |
| O=c1c(O)c(-c2ccc(O)c(O)c2)oc2cc(O)cc(O)c12 | inactive |
| CC(=O)Nc1nnc(S(N)(=O)=O)s1 | inactive |
| O=C1c2c(O)ccc(O)c2C(=O)c2c(NCCNCCO)ccc(NCCNCCO)c21 | inactive |
| CCCCc1oc2ccccc2c1C(=O)c1cc(I)c(OCCN(CC)CC)c(I)c1 | inactive |
| O=C(C1CCCCC1)N1CC(=O)N2CCc3ccccc3C2C1 (stereo unspecified) | inactive |
